Sampled rows, rich in hits. Any-hit rate of the full collection: about 2.4%.
ULK1 inh – inhibitors of human ULK1 kinase. AlphaScreen Atg13 phosphorylation by ULK1, luminescence. inhibition, % at 5.96 µM. AID 1259251. O75385. 1.9% of 30,000 active; in the data active means inhibition above about 43%
ASK1 inh – human ASK1 kinase inhibition, primary screen; Q99683; AlphaScreen MKK6 phosphorylation by ASK1, luminescence; inhibition, % at 7.44 µM; 0.99% of 22,000 active; AID 1159602; in the data active means inhibition above about 35%
AlphaScreen intf – interferes with AlphaScreen TruHits signal in ASK1 counter-screen | shares compounds with ASK1 inh | AlphaScreen TruHits beads, signal interference counterscreen | IC50, µM | 20% of 220 active | AID 1159604;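 active means IC50 of 10 µM or lower in the counterscreen; inactive means IC50 above 10 µM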;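 further: loss of AlphaScreen light from TruHits beads alone with no ASK1 enzyme present; potency of signal reduction so a low IC50 flags an assay artifact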
A number is an active result; ! = a repeat was not active.

For COc1cc2nc(Nc3ccc(N4CCOCC4)cc3)nc(NCCCN3CCCC3=O)c2cc1OC the results were ULK1 inh inactive and ASK1 inh inactive.
For CCCNc1nc(Nc2ccc(N3CCOCC3)cc2)nc2c1ncn2C1CCCCC1 the results were ULK1 inh inactive, ASK1 inh 51 and AlphaScreen intf inactive.
O=C1CCCN1CCCNc1nc(Nc2cccnc2)nc2nc[nH]c12 was read as ULK1 inh inactive and ASK1 inh inactive.
FC(F)(F)c1ccc(Cn2cnc3c(NC4CCN(Cc5ccccc5)CC4)nc(Nc4ccc(N5CCOCC5)cc4)nc32)cc1 was read as ULK1 inh inactive, ASK1 inh 40 and AlphaScreen intf inactive.
For CC(C)n1cnc2c(NC3CCN(Cc4ccccc4)CC3)nc(Nc3ccc(-n4ccnc4)cc3)nc21 the results were ULK1 inh inactive and ASK1 inh inactive.
O=C(NC1CCN(Cc2ccccc2)CC1)c1cccc(NCCCN2CCCC2=O)n1 was read as ULK1 inh inactive and ASK1 inh inactive.
COc1cc2nc(Nc3cccc(N(C)C)c3)nc(Nc3ccc(NC(C)=O)cc3)c2cc1OC was read as ULK1 inh inactive, ASK1 inh 55 and AlphaScreen intf 8.7.
For COc1cc2nc(Nc3ccccc3)nc(Nc3ccccc3)c2cc1OC the results were ULK1 inh inactive and ASK1 inh inactive.
Screening Cc1cc(NCCOc2ccccc2)nc(Nc2cccc(N(C)C)c2)n1 returned ULK1 inh inactive, ASK1 inh 57 and AlphaScreen intf 6.
Screening CNC(=O)c1ccccc1Nc1cc(NC(=O)Cc2c(Cl)cccc2Cl)ncc1C(F)(F)F returned ULK1 inh inactive and ASK1 inh inactive.
Screening O=C(NC1CC1)c1cccc(Nc2cnccn2)c1 returned ULK1 inh inactive and ASK1 inh inactive.
Screening Cc1ccc(-n2ncc3c(-n4nc(C)cc4NC(=O)Cc4cccs4)ncnc32)c(C)c1 returned ULK1 inh inactive.
Cc1ccc(-c2ncn(-c3ccc(Nc4nccc(-c5cncc(N6CCOCC6)c5)n4)cc3)n2)cn1 was read as ULK1 inh inactive, ASK1 inh 41 and AlphaScreen intf inactive.
CNC(=O)c1ccccc1Nc1cc(NC(=O)Cc2ccc(OC)cc2)ncc1C(F)(F)F was read as ULK1 inh 70 and ASK1 inh inactive.
Screening CC(=O)c1cccc(-c2cc(C(=O)NCc3ccccc3)ccn2)c1 returned ULK1 inh inactive and ASK1 inh inactive.
`COc1ccc(CCNc2nc(OC)nc(-c3cccc(C(C)=O)c3)n2)cc1` gave ULK1 inh inactive and ASK1 inh inactive.
Cc1cnc(Nc2ccc(N3CCOCC3)cc2)nc1NCc1ccccc1 was read as ULK1 inh inactive, ASK1 inh 37 and AlphaScreen intf inactive.
`c1cn(-c2ccc(Nc3cc(Nc4ccc(N5CCOCC5)cc4)ncn3)cc2)cn1` gave ULK1 inh inactive and ASK1 inh inactive.
O=C1c2c(O)cccc2Cc2cccc(O)c21 was read as ULK1 inh 60!.
CC(C)n1cnc2c(Nc3ccccc3)nc(Nc3ccccc3)nc21 was read as ULK1 inh inactive and ASK1 inh inactive.
For COc1ccc2c(c1)CC(C(=O)Nc1ccc(-c3cn[nH]c3)cc1OCCO)CO2 (centres undefined) the results were ULK1 inh inactive and ASK1 inh inactive.
For CC(C)n1cnc2c(NCCOc3ccccc3)nc(Nc3cccc(N(C)C)c3)nc21 the results were ULK1 inh inactive and ASK1 inh inactive.
`O=C(c1ccc(Nc2ccc3[nH]ncc3c2)nc1)N1CCOCC1` gave ULK1 inh inactive and ASK1 inh inactive.
`c1ccc(CNc2nc(Nc3ccc(N4CCOCC4)cc3)nc3c2ncn3C2CCCCC2)cc1` gave ULK1 inh inactive and ASK1 inh inactive.
Screening Cc1cc(Nc2ccccc2)nc(Nc2nc3ccccc3n2C)n1 returned ULK1 inh inactive and ASK1 inh inactive.
For CC(=O)c1cccc(-c2nc3ccc(C(N)=O)cc3s2)c1 the results were ULK1 inh inactive and ASK1 inh inactive.
For Nc1nc(NCc2ccccc2)cc(N2CCc3ccccc3C2)n1 the results were ULK1 inh inactive and ASK1 inh inactive.
For COc1ccc(-c2nc3ncnc(Nc4cc(OC)c(OC)c(OC)c4)c3[nH]2)cn1 the results were ULK1 inh inactive, ASK1 inh 45.4 and AlphaScreen intf inactive.
Screening CC(C)n1cnc2c(Nc3ccc4c(c3)OCO4)nc(Nc3ccccc3)nc21 returned ULK1 inh inactive and ASK1 inh inactive.
`FC(F)(F)c1cccc(CNc2nc(Nc3ccc(N4CCOCC4)cc3)nc3nc[nH]c23)c1` gave ULK1 inh inactive, ASK1 inh 45! and AlphaScreen intf inactive.

Screening results as filed in PubChem BioAssay.
